The full data set covers some 21,000 targets. This sample favours those with the largest changes.
Compound: Cc1cc(ccc1-c1ccccc1)C(=O)N1CCCN(CC1)C(=O)CCl [compound 10]
Assay: probe-labelled cysteine peptide fold change vs DMSO (competition) (log2 fold change); higher = less target engagement (more negative = stronger competition)
Conditions: THP-1, incubation time: 4 h
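Note: competitive profiling in live THP-1 cells: cysteine peptides tagged with an iodoacetamide desthiobiotin (IA-DTB) probe, intensity after compound treatment relative to DMSO-treated cells.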

CRABP1_P29762_130_ELANDELILTFGADDVVCTR (UniProt P29762)
Sequence of UniProt P29762 (P29762 whole entry, looked up): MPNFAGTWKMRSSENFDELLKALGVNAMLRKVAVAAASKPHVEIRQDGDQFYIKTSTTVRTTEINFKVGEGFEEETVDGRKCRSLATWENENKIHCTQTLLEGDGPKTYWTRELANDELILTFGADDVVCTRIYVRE
probe-labelled cysteine peptide fold change (10 µM): 0.082 | probe-labelled cysteine peptide fold change (50 µM): 0.307

DDAH2_O95865_220_AMAVLTDHPYASLTLPDDAAADCLFLRPGLPGVPPFLLHR (UniProt O95865)
probe-labelled cysteine peptide fold change (10 µM): 0.061 | probe-labelled cysteine peptide fold change (50 µM): 0.0115

DENND4A_Q7Z401_952_GSADCLPK (UniProt Q7Z401)
Sequence of UniProt Q7Z401 (Q7Z401 whole entry, looked up): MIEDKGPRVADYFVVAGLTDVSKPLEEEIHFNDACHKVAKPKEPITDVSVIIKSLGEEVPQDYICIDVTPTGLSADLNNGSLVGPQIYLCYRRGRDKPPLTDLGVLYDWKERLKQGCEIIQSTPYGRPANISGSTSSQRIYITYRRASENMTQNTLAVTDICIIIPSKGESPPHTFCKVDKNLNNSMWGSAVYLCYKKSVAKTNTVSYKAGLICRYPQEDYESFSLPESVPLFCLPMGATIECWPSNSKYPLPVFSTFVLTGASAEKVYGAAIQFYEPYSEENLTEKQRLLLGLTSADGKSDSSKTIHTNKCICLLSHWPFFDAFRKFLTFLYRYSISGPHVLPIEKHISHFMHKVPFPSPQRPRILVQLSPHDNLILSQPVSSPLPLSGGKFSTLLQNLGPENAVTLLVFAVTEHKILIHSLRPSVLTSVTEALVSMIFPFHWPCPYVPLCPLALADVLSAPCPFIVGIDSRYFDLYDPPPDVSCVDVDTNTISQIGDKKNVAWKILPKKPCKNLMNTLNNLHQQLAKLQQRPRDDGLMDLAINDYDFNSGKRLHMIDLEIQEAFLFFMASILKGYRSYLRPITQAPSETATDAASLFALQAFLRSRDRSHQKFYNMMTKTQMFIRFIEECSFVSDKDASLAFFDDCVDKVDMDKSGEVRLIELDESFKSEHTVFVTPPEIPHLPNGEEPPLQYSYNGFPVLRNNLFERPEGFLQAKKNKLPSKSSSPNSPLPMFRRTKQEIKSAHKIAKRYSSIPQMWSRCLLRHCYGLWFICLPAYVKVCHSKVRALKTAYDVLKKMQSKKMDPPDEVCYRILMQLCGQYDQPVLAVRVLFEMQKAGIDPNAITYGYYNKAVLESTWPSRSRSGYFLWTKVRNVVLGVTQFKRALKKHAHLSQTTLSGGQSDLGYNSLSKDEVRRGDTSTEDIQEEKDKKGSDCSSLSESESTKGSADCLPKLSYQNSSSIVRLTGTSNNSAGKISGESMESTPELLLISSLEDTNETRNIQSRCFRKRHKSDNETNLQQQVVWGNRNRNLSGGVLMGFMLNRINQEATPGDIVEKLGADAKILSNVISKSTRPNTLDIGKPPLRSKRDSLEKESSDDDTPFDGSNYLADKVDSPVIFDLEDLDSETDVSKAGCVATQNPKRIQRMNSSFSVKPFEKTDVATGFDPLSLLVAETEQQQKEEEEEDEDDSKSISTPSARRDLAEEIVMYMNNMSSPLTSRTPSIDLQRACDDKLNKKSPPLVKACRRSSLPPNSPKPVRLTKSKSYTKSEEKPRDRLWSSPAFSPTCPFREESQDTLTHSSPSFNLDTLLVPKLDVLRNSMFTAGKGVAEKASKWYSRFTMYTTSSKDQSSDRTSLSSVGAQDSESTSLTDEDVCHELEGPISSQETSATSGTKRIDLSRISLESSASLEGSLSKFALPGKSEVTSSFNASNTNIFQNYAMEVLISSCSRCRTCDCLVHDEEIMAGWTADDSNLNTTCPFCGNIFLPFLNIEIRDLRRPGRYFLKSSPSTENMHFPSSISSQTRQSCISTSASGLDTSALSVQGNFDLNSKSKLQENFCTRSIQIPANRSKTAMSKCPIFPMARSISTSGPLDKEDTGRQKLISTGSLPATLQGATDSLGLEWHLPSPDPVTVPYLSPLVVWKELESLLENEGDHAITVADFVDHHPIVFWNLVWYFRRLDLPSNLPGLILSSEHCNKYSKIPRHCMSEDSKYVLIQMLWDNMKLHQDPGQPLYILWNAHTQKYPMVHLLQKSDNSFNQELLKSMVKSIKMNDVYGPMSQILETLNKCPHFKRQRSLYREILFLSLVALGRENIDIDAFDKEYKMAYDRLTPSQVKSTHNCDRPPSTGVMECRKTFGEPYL
probe-labelled cysteine peptide fold change (10 µM): -0.312 | probe-labelled cysteine peptide fold change (50 µM): 0.101

CPNE8_Q86YQ8_196_SNEDGSFTICHK (UniProt Q86YQ8)
probe-labelled cysteine peptide fold change (10 µM): 0.205 | probe-labelled cysteine peptide fold change (50 µM): 0.413

DNAJC7_Q99615_58_AIDMCPK (UniProt Q99615)
probe-labelled cysteine peptide fold change (10 µM): 0.162 | probe-labelled cysteine peptide fold change (50 µM): 0.0415

COPA_P53621_1148_KILSACEK (UniProt P53621)
Sequence of UniProt P53621 (P53621 whole entry, looked up): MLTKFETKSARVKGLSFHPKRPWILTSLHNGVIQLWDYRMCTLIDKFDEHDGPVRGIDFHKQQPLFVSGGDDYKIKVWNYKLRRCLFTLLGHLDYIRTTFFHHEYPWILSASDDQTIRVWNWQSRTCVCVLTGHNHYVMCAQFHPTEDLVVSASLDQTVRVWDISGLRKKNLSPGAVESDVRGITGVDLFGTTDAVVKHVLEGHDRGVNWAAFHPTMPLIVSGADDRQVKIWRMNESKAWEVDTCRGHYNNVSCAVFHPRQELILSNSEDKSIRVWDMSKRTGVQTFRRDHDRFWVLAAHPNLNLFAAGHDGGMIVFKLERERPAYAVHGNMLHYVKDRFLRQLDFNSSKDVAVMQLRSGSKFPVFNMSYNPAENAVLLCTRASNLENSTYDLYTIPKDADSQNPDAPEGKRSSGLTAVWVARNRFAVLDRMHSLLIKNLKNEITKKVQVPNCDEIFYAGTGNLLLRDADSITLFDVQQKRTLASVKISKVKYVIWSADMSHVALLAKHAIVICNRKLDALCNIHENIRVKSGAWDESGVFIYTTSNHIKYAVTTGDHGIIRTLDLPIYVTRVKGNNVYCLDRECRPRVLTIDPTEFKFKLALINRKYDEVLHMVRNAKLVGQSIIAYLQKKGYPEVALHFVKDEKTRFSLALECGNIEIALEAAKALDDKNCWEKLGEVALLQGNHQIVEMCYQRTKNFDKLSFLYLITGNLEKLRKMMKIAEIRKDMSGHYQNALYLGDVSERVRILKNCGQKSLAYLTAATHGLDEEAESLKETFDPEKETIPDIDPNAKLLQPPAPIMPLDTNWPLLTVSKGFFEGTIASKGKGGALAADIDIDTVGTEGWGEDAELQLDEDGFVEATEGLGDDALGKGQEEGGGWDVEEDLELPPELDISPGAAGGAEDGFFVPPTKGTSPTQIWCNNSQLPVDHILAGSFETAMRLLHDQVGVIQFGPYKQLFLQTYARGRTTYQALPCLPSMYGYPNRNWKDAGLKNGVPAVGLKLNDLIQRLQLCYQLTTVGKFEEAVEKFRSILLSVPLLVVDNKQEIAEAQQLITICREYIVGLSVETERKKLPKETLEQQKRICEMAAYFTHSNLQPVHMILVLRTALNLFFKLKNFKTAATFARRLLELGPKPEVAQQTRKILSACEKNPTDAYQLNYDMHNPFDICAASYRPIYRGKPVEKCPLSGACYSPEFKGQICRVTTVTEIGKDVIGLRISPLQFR
probe-labelled cysteine peptide fold change (10 µM): -0.212 | probe-labelled cysteine peptide fold change (50 µM): -1.12

CMIP_Q8IY22_363_NGCQQPCDR (UniProt Q8IY22)
Sequence of UniProt Q8IY22 (Q8IY22 whole entry, looked up): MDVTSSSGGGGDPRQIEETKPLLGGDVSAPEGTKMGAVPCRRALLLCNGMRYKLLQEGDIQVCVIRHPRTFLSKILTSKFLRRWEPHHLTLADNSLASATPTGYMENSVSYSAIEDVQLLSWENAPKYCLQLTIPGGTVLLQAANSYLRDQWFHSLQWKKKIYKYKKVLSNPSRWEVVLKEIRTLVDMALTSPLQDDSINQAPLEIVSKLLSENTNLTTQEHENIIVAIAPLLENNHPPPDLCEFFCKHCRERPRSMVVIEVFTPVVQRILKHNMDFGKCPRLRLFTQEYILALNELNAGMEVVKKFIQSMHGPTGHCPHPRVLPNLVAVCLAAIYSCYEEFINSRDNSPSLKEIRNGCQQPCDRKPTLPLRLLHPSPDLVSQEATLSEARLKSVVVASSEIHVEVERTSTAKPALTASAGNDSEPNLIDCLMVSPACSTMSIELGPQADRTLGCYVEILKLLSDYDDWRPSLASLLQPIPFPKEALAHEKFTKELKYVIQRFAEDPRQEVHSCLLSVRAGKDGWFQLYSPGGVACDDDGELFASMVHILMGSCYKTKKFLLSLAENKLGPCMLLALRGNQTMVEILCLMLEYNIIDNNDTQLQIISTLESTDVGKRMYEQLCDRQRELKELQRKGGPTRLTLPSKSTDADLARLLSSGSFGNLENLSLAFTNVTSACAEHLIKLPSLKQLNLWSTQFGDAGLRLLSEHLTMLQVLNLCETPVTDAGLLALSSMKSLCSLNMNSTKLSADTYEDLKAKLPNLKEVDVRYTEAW
probe-labelled cysteine peptide fold change (10 µM): -0.29 | probe-labelled cysteine peptide fold change (50 µM): -1.18

CORO7_P57737_790_TECDVREVELMR (UniProt P57737)
probe-labelled cysteine peptide fold change (10 µM): -0.178 | probe-labelled cysteine peptide fold change (50 µM): -0.995

CYB5R4_Q7L1T6_278_CQLISK (UniProt Q7L1T6)
probe-labelled cysteine peptide fold change (10 µM): -0.0627 | probe-labelled cysteine peptide fold change (50 µM): -0.00326

CPNE1_Q99829_4+14_AHCVTLVQLSISCDHLIDK (UniProt Q99829)
probe-labelled cysteine peptide fold change (10 µM): -0.148 | probe-labelled cysteine peptide fold change (50 µM): -0.173

CNNM4_Q6P4Q7_220_IVQNCGTEK<|>CNNM2_Q9H8M5_293_IVQNCGTEK (UniProt Q9H8M5+Q6P4Q7)
probe-labelled cysteine peptide fold change (10 µM): -0.2 | probe-labelled cysteine peptide fold change (50 µM): -0.279

DCAF6_Q58WW2_513_GIGSHCK (UniProt Q58WW2)
Sequence of UniProt Q58WW2 (Q58WW2 whole entry, looked up): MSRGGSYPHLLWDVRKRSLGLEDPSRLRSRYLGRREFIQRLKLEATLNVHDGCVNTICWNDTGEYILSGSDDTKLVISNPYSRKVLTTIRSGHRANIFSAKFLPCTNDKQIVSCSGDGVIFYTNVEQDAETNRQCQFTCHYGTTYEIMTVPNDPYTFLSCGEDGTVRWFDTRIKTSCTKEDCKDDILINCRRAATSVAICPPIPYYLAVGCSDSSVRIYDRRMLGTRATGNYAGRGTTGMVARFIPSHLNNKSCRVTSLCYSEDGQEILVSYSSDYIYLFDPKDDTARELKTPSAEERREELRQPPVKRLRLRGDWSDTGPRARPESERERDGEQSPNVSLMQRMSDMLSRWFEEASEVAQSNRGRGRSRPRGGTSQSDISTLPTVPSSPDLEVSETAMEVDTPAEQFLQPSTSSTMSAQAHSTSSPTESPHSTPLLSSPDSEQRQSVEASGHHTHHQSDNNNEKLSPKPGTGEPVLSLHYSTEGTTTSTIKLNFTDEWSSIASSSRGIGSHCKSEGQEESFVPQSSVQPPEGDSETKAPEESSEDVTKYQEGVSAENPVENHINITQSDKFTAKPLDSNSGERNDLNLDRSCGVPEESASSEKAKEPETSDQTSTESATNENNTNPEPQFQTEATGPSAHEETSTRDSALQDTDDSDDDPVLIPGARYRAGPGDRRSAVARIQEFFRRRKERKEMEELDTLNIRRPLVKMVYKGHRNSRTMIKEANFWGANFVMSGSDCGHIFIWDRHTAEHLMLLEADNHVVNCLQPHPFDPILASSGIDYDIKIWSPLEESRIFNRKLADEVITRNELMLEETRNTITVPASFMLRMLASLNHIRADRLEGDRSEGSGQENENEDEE
probe-labelled cysteine peptide fold change (10 µM): -0.205 | probe-labelled cysteine peptide fold change (50 µM): -0.361

DDX5_P17844_170_TLSYLLPAIVHINHQPFLERGDGPICLVLAPTR (UniProt P17844)
probe-labelled cysteine peptide fold change (10 µM): 0.236 | probe-labelled cysteine peptide fold change (50 µM): 0.565

CTR9_Q6PD62_196_TNPGCPAEVR (UniProt Q6PD62)
probe-labelled cysteine peptide fold change (10 µM): -0.0165 | probe-labelled cysteine peptide fold change (50 µM): -0.0939
